Targets with a hit are over-represented here; the source holds about 7,900 in all. About 0.6% of all pairs of compound and target were hits.
How the values were obtained:
Experiment in all cases: log2 fold change, soluble protein after heating vs DMSO (PISA); higher = thermal stabilisation; K562 cells, 10 uM, 30 min; active = over 0.2 and 3.5 SD of the protein, either way, in both replicates (recomputed)
[1] = compound: CC1=C(C=C(C=C1)NC(=O)C2=CC(=CC=C2)C(C)(C)C#N)NC3=CC4=C(C=C3)N=CN(C4=O)C
How it was run: (§1)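 For each measurement, 10 μM compound was applied for 30 min to K562 cells at 2×10^6 cells/mL. Aliquots were heated for 3 min across 48°C-58°C, pooled, and extracted in PBS with 0.5% NP-40 at 4°C; the supernatant after 21,000xg for 90 min was soluble protein. This was quantified by TMTpro 16plex LC-MS/MS with channel sums equalised, and thermal stability was reported relative to control samples from duplicates, on a log2 fold-change scale.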

[2] = compound: CC1=C(C=C(C=C1)NC(=O)C2=CC(=CC=C2)N(C)C)NC(=O)C3=CC=C(C=C3)O
How it was run: as §1

[3] = compound: CC1=CC=C(C=C1)SC2=C3C=C(SC3=CN=C2)C(=O)N
How it was run: as §1

[4] = compound: CC1=NC(=CC=C1)C2=C(N=C(N2)C(C)(C)C)C3=CC4=NC=CN=C4C=C3
How it was run: as §1

Nexturastat A = compound: CCCCN(Cc1ccc(C(=O)NO)cc1)C(=O)Nc1ccccc1 [Nexturastat A]
How it was run: as §1

vemurafenib = compound: CCCS(=O)(=O)Nc1ccc(F)c(C(=O)c2c[nH]c3ncc(-c4ccc(Cl)cc4)cc23)c1F [vemurafenib]
How it was run: as §1

[5] = compound: CCCS(=O)(=O)Nc1ccc(F)c(C(=O)c2c[nH]c3ncc(Cl)cc23)c1F
How it was run: as §1

[6] = compound: CCCc1cc(C)[nH]c(=O)c1CNC(=O)c1cc(-c2ccnc(N3CCN(C)CC3)c2)cc2c1cnn2C(C)C
How it was run: as §1

givinostat = compound: CCN(CC)Cc1ccc2cc(COC(=O)Nc3ccc(C(=O)NO)cc3)ccc2c1 [givinostat]
How it was run: as §1

barasertib = compound: CCN(CCCOc1ccc2c(Nc3cc(CC(=O)Nc4cccc(F)c4)[nH]n3)ncnc2c1)CCOP(=O)(O)O [barasertib]
How it was run: as §1

[7] = compound: CC[C@@H]1C(=O)N(C)c2cnc(Nc3ccc(C(=O)NC4CCN(C)CC4)cc3OC)nc2N1C1CCCC1
How it was run: as §1

volasertib = compound: CC[C@@H]1C(=O)N(C)c2cnc(Nc3ccc(C(=O)N[C@H]4CC[C@H](N5CCN(CC6CC6)CC5)CC4)cc3OC)nc2N1C(C)C [volasertib]
How it was run: as §1

[8] = compound: CC[C@H](C)N1C=C(C2=C(C=C(C=C21)C3=CN=C(C=C3)N4CCNCC4)C(=O)NCC5=C(C=C(NC5=O)C)C)C
How it was run: as §1

epoxomicin = compound: CC[C@H](C)[C@@H](C(=O)N[C@@H]([C@@H](C)O)C(=O)N[C@@H](CC(C)C)C(=O)[C@]1(CO1)C)NC(=O)[C@H]([C@@H](C)CC)N(C)C(=O)C [epoxomicin]
How it was run: as §1

[9] = compound: CCn1c(C(=O)N(C2CC2)C2CC2)cc2c3c(ncn3C)c(Nc3cc(C)n(C)n3)nc21
How it was run: as §1

[10] = compound: CCn1cc(-c2ccnc3[nH]c(-c4cccc(CN(C)C)c4)cc23)c(-c2ccc(NC(=O)N(C)C)cc2)n1
How it was run: as §1

[11] = compound: CN(C)CC(=O)Nc1ccc2[nH]c(=O)c3ccccc3c2c1
How it was run: as §1

rosiglitazone = compound: CN(CCOC1=CC=C(C=C1)C[C@H]2C(=O)NC(=O)S2)C3=CC=CC=N3 (racemic) [rosiglitazone]
How it was run: as §1

[12] = compound: CN1C2=C(C3=C1C(=O)N(N=C3)CC4=CC(=CC=C4)N)SC(=C2)S(=O)C
How it was run: as §1

[13] = compound: CN1CCC(CNc2ccc3ncc(-c4cccc(OC(F)(F)F)c4)n3n2)CC1
How it was run: as §1

Measured: log2 fold change

CDK11B (UniProt P21127)
Sequence of UniProt P21127 (P21127 whole entry, looked up): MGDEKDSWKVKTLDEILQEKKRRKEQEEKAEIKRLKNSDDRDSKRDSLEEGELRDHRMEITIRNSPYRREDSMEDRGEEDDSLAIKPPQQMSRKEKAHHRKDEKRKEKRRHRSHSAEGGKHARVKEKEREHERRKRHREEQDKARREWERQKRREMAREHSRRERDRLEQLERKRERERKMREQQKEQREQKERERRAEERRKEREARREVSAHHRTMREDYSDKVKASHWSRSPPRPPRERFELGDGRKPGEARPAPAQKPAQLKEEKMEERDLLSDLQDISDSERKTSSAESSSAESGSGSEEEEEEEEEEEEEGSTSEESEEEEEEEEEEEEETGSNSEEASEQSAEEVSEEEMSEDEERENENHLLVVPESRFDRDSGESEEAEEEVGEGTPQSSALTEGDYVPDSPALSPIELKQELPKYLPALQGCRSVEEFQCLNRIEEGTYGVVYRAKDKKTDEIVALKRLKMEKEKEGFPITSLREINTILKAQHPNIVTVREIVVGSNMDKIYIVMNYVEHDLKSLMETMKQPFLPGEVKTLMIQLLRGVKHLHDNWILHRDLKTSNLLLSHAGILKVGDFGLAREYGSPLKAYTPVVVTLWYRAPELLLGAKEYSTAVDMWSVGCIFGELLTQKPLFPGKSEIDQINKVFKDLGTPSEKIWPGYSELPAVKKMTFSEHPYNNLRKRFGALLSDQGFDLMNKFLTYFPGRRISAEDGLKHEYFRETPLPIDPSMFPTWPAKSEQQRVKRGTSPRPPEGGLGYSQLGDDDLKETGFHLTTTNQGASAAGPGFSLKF
inactive: [1] -0.079 | [2] 0.214 | [3] -0.109 | [4] 0.071 | Nexturastat A 0.038 | vemurafenib 0.029 | [5] -0.064 | [6] -0.063 | givinostat 0.114 | barasertib 0.028 | [7] 0.087 | volasertib 0.047 | [8] 0.028 | epoxomicin -0.072 | [9] -0.07 | [10] -0.01 | [11] -0.107 | rosiglitazone 0.004 | [12] 0.005 | [13] 0.094

CAMKK2 (UniProt Q96RR4)
active: volasertib 0.617
inactive: [1] 0.022 | [2] 0.024 | [3] -0.044 | [4] -0.009 | Nexturastat A 0.154 | vemurafenib 0.037 | [5] -0.043 | [6] 0.277 | givinostat -0.017 | barasertib 0.058 | [7] 0.374 | [8] 0.014 | epoxomicin 0.211 | [9] 0.114 | [10] -0.093 | [11] 0.145 | rosiglitazone 0.072 | [12] -0.008 | [13] 0.045

CPQ (UniProt Q9Y646)
active: volasertib -0.27
inactive: [1] 0.001 | [2] 0.025 | [3] -0.005 | [4] -0.005 | Nexturastat A -0.016 | vemurafenib 0.043 | [5] 0.006 | [6] 0.024 | givinostat 0.011 | barasertib -0.002 | [7] -0.144 | [8] -0.036 | epoxomicin 0.062 | [9] -0.011 | [10] -0.039 | [11] -0.021 | rosiglitazone -0.006 | [12] 0.032 | [13] -0.035

CDKN2AIP (UniProt Q9NXV6)
inactive: [1] 0.046 | [2] -0.01 | [3] -0.076 | [4] 0.008 | Nexturastat A 0.052 | vemurafenib 0.043 | [5] -0.053 | [6] 0.023 | givinostat 0.012 | barasertib -0.017 | [7] 0.096 | volasertib 0.057 | [8] -0.001 | epoxomicin 0.095 | [9] -0.017 | [10] 0.008 | [11] 0.046 | rosiglitazone 0.025 | [12] 0.03 | [13] 0.094

COPS3 (UniProt Q9UNS2)
Sequence of UniProt Q9UNS2 (Q9UNS2 whole entry, looked up): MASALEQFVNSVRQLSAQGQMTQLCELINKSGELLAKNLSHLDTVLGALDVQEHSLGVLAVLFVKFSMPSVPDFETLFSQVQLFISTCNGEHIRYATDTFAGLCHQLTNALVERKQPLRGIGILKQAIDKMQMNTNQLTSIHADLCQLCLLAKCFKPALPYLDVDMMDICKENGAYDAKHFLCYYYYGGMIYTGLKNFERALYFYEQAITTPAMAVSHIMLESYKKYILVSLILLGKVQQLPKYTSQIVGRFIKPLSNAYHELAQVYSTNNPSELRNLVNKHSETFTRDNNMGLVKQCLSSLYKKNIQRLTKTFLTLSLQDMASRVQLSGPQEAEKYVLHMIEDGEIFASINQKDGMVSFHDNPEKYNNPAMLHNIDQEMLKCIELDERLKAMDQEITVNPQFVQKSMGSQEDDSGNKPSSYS
inactive: [1] -0.008 | [2] -0.013 | [3] 0.009 | [4] 0.034 | Nexturastat A -0.02 | vemurafenib 0.004 | [5] 0.011 | [6] -0.044 | givinostat -0.056 | barasertib 0.016 | [7] 0.001 | volasertib -0.017 | [8] -0.001 | epoxomicin 0.054 | [9] 0 | [10] -0.014 | [11] -0.017 | rosiglitazone 0.007 | [12] -0.038 | [13] -0.03

CCNT1 (UniProt O60563)
Sequence of UniProt O60563 (O60563 whole entry, looked up): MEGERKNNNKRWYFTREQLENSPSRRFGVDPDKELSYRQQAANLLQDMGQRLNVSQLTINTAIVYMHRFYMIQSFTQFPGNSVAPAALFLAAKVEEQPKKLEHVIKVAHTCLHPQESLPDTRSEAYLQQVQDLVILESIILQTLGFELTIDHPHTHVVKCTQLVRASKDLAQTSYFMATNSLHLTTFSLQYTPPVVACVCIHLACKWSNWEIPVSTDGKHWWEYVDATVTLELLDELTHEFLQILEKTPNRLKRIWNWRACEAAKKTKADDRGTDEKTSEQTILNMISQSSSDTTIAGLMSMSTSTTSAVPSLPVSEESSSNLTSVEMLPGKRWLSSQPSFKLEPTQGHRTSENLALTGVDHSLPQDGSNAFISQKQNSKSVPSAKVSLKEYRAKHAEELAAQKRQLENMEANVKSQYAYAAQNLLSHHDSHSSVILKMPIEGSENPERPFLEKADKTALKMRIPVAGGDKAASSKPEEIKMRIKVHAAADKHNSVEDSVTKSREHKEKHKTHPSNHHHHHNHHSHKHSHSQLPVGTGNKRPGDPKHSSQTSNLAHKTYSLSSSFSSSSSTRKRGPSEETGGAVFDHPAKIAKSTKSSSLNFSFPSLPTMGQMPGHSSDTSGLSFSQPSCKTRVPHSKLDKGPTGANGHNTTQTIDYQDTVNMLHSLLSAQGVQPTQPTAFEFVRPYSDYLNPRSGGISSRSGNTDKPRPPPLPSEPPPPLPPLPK
inactive: [1] -0.033 | [2] -0.018 | [3] -0.02 | [4] 0.005 | Nexturastat A 0.218 | vemurafenib 0.027 | [5] 0.007 | [6] 0.023 | givinostat 0.022 | barasertib 0.022 | [7] 0.023 | volasertib -0.085 | [8] 0.069 | epoxomicin -0.063 | [9] 0.028 | [10] 0.035 | [11] -0.055 | rosiglitazone -0.024 | [12] 0.132 | [13] -0.036

CBX5 (UniProt P45973)
inactive: [1] 0.051 | [2] 0.029 | [3] 0.073 | [4] 0.113 | Nexturastat A 0.027 | vemurafenib 0.045 | [5] 0.085 | [6] -0.051 | givinostat 0.043 | barasertib -0.05 | [7] -0.033 | volasertib -0.128 | [8] 0.048 | epoxomicin -0.022 | [9] -0.034 | [10] -0.057 | [11] -0.034 | rosiglitazone -0.012 | [12] -0.121 | [13] -0.003

C16orf58 (UniProt Q96GQ5)
Sequence of UniProt Q96GQ5 (Q96GQ5 whole entry, looked up): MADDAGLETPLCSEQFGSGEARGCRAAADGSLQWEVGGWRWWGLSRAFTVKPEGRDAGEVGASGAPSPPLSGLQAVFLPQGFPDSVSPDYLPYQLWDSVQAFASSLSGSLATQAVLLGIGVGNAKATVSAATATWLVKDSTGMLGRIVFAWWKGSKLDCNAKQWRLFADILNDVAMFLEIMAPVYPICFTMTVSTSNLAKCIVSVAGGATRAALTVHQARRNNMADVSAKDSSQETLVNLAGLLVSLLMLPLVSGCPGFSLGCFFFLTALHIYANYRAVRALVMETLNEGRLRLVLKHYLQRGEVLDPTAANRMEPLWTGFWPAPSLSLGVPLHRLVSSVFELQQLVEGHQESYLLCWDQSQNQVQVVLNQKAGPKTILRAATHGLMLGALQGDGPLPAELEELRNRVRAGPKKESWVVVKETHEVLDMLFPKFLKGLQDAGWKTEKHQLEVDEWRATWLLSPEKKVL
inactive: [1] -0.04 | [2] 0.001 | [3] 0.021 | [4] 0.003 | Nexturastat A -0.049 | vemurafenib -0.007 | [5] 0.005 | [6] -0.075 | givinostat -0.012 | barasertib -0.011 | [7] -0.055 | volasertib -0.013 | [8] -0.005 | epoxomicin 0.029 | [9] 0.015 | [10] -0.018 | [11] 0.006 | rosiglitazone 0.039 | [12] -0.037 | [13] -0.086

CSNK2A2 (UniProt P19784)
active: [13] -0.244
inactive: [1] -0.037 | [2] 0.009 | [3] 0.021 | [4] 0.005 | Nexturastat A 0.004 | vemurafenib 0 | [5] 0.08 | [6] -0.035 | givinostat 0.03 | barasertib 0.003 | [7] -0.053 | volasertib -0.122 | [8] 0.028 | epoxomicin 0.029 | [9] 0.01 | [10] -0.043 | [11] -0.006 | rosiglitazone 0.066 | [12] -0.038

CCAR1 (UniProt Q8IX12)
Sequence of UniProt Q8IX12 (Q8IX12 whole entry, looked up): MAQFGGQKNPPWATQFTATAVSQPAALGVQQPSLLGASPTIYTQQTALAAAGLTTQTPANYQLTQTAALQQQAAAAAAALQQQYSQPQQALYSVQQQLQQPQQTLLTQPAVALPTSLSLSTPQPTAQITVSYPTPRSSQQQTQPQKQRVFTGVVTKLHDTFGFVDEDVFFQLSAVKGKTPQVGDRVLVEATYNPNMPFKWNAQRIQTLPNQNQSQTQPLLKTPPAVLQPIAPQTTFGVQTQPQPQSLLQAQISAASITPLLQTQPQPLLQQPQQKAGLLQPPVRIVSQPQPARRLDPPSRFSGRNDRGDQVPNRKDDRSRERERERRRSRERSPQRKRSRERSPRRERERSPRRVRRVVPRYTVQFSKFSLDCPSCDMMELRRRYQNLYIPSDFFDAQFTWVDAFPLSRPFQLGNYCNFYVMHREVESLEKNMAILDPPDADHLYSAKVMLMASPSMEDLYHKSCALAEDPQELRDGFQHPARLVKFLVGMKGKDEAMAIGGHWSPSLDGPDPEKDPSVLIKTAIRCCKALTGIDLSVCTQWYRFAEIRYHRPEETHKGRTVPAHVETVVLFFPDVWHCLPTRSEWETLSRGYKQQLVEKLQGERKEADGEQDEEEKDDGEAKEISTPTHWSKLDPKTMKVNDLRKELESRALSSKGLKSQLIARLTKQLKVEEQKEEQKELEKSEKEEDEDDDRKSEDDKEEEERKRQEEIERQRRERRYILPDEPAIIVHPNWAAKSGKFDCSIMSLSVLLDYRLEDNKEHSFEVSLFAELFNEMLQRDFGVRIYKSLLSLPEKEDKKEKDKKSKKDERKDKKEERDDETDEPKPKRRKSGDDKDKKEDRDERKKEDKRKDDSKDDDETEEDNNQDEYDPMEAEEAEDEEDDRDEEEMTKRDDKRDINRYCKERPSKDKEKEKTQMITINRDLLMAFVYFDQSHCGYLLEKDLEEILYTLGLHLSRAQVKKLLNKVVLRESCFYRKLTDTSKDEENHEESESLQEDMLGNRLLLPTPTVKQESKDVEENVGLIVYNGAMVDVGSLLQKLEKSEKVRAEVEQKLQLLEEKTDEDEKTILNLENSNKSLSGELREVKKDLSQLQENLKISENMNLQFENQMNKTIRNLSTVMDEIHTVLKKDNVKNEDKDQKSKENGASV
active: [13] -0.319
inactive: [1] 0.03 | [2] -0.046 | [3] -0.001 | [4] -0.017 | Nexturastat A 0.071 | vemurafenib 0.007 | [5] 0.006 | [6] -0.045 | givinostat 0.027 | barasertib -0.04 | [7] 0.079 | volasertib 0.149 | [8] 0.063 | epoxomicin 0.008 | [9] -0.029 | [10] -0.219 | [11] 0.018 | rosiglitazone 0.046 | [12] -0.039

CAMK2G isoform 6 (UniProt Q13555)
inactive: [1] 0.048 | [2] -0.055 | [3] 0.131 | [4] -0.011 | Nexturastat A 0.094 | vemurafenib -0.026 | [5] 0.11 | [6] 0.15 | givinostat 0.025 | barasertib 0.065 | [7] 0.095 | volasertib -0.15 | [8] 0.072 | epoxomicin -0.028 | [9] -0.063 | [10] 0.042 | [11] 0.035 | rosiglitazone -0.008 | [12] 0.064 | [13] -0.319

CIT isoform 4 (UniProt O14578)
inactive: [1] -0.105 | [2] 0.017 | [3] -0.003 | [4] -0.032 | Nexturastat A -0.02 | vemurafenib -0.012 | [5] 0.01 | [6] 0.002 | givinostat 0.033 | barasertib 0.047 | [7] 0.068 | volasertib -0.225 | [8] 0.134 | epoxomicin 0.017 | [9] -0.041 | [10] -0.033 | [11] -0.037 | rosiglitazone 0.057 | [12] 0 | [13] -0.033

CTBS (UniProt Q01459)
Sequence of UniProt Q01459 (Q01459 whole entry, looked up): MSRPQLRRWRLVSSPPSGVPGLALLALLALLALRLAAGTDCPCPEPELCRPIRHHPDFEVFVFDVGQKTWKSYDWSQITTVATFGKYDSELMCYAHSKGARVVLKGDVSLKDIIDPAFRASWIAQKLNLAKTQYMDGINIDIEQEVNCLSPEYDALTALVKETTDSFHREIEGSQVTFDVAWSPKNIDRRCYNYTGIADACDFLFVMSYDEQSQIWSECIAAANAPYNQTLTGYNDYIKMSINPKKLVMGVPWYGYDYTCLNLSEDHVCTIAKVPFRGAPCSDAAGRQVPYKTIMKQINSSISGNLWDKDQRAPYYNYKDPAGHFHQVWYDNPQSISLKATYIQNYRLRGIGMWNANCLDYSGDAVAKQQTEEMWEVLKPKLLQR
inactive: [1] 0.206 | [2] 0.014 | [3] -0.026 | [4] -0.065 | Nexturastat A 0.043 | vemurafenib 0.093 | [5] -0.017 | [6] 0.017 | givinostat 0.039 | barasertib 0.03 | [8] -0.074 | epoxomicin 0.033 | [9] 0.007 | [10] 0.069 | [11] 0.013 | rosiglitazone -0.058 | [12] 0.045
active: [7] -0.494 | volasertib -0.376 | [13] -0.44

CHCHD4 isoform 2 (UniProt Q8N4Q1)
Sequence of UniProt Q8N4Q1 (Q8N4Q1 whole entry, looked up): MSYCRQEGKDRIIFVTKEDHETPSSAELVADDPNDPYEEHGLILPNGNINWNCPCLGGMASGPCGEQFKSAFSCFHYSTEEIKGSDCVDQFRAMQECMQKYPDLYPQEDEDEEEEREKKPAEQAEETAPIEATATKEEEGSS
active: [13] 0.795
inactive: [1] 0.373 | [2] 0.001 | [3] 0.157 | [4] -0.035 | Nexturastat A -0.026 | vemurafenib -0.015 | [5] 0.412 | [6] -0.063 | givinostat 0.029 | barasertib -0.024 | [7] -0.009 | volasertib -0.125 | [8] -0.096 | epoxomicin -0.186 | [9] -0.034 | [10] 0.231 | [11] -0.023 | rosiglitazone -0.007 | [12] -0.107

COMT (UniProt P21964)
Sequence of UniProt P21964 (P21964 whole entry, looked up): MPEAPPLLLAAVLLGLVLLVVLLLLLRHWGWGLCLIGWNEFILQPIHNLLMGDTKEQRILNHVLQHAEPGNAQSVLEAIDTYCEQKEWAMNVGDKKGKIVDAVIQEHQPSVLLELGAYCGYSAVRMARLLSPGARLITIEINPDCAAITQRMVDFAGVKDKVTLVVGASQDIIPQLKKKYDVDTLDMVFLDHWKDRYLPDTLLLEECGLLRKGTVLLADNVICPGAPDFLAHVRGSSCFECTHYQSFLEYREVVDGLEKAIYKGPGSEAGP
inactive: [1] 0.14 | [2] 0.009 | [3] -0.012 | [4] 0.019 | Nexturastat A 0.036 | vemurafenib 0.011 | [5] 0.002 | [6] 0.005 | givinostat 0.144 | barasertib -0.006 | [7] 0.013 | volasertib 0.073 | [8] 0.01 | epoxomicin -0.023 | [9] -0.021 | [10] -0.01 | [11] 0.005 | rosiglitazone 0.039 | [12] -0.11 | [13] 0.142

CLPX (UniProt O76031)
Sequence of UniProt O76031 (O76031 whole entry, looked up): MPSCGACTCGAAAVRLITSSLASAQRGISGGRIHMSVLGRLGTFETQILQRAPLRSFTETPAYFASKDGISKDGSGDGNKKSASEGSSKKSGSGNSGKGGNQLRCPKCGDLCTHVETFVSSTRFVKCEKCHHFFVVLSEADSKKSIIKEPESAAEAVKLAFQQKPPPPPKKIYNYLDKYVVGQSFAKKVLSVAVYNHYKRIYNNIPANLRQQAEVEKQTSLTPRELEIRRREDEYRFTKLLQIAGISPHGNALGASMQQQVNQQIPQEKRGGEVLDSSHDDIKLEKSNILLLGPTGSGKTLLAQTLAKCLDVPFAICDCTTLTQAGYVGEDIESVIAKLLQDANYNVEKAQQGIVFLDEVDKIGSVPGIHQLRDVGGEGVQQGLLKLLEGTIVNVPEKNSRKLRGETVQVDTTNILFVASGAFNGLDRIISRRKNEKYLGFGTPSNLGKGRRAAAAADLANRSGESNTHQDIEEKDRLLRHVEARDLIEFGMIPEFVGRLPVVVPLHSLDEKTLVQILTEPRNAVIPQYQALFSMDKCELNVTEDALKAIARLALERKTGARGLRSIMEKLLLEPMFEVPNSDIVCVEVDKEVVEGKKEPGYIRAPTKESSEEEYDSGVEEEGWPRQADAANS
inactive: [1] 0.022 | [2] -0.013 | [3] -0.008 | [4] 0.012 | Nexturastat A 0 | vemurafenib -0.011 | [5] -0.013 | [6] -0.002 | givinostat 0.02 | barasertib -0.013 | [7] 0.039 | volasertib 0.192 | [8] -0.06 | epoxomicin -0.019 | [9] -0.03 | [10] -0.022 | [11] 0.026 | rosiglitazone -0.009 | [12] -0.01 | [13] 0.072
